Reference: the supplement of paper PMC6555819

Experiments:
Assay in all cases: PBM binding z-score (relative to random genomic background probes); higher = stronger binding; sequences stand for … in GC…GCGATTGACAGCGTAGAATGAAGG
[1] = system: FXR:RXRa (NR concentration 270 nM, RXRa partner concentration 90 nM)
Procedure, shortened: (§1)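 Binding buffer was PBS pH 7.4 with 2% milk, 0.02% Triton X-100, 1 mM DTT, 0.2 mg/mL BSA and 0.4 mg/ml salmon testes DNA. In it, ligand-free nuclear receptor dimers were incubated 1 h on custom Agilent 4×180K protein-binding microarrays carrying double-stranded probes. Antibodies against each partner (one per run) detected binding, and z-scores were calculated against random background probes after regression normalization of scanned fluorescence.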

[2] = system: LXRa:RXRa (NR concentration 270 nM, RXRa partner concentration 90 nM)
Procedure, shortened: as §1

[3] = system: LXRa homodimer (NR concentration 270 nM)
Procedure, shortened: as §1

[4] = system: LXRb:RXRa (NR concentration 270 nM, RXRa partner concentration 90 nM)
Procedure, shortened: as §1

[5] = system: LXRb homodimer (NR concentration 270 nM)
Procedure, shortened: as §1

[6] = system: PPARa:RXRa (NR concentration 270 nM, RXRa partner concentration 90 nM)
Procedure, shortened: as §1

[7] = system: PPARg:RXRa (NR concentration 180 nM, RXRa partner concentration 90 nM)
Procedure, shortened: as §1

[8] = system: PPARg:RXRa 270nM:90nM, anti-RXR (NR concentration 270 nM, RXRa partner concentration 90 nM)
Procedure, shortened: as §1

[9] = system: PPARg:RXRa 30nM:10nM, anti-RXR (NR concentration 30 nM, RXRa partner concentration 10 nM)
Procedure, shortened: as §1

[10] = system: PPARg:RXRa 90nM:30nM, anti-RXR (NR concentration 90 nM, RXRa partner concentration 30 nM)
Procedure, shortened: as §1

[11] = system: PPARg:RXRa DBDmut IVT, anti-RXR (DBD mutation: RXRa K156A/R161A, NR concentration 270 nM, RXRa partner concentration 90 nM)
Procedure, shortened: as §1

[12] = system: PPARg:RXRa IVT, anti-PPARg (NR concentration 270 nM, RXRa partner concentration 90 nM)
Procedure, shortened: as §1

[13] = system: PPARg DBDmut:RXRa IVT, anti-PPARg (DBD mutation: PPARg1 K132A/R137A, NR concentration 270 nM, RXRa partner concentration 90 nM)
Procedure, shortened: as §1

[14] = system: PPARg DBDmut IVT, anti-PPARg (DBD mutation: PPARg1 K132A/R137A, NR concentration 270 nM)
Procedure, shortened: as §1

[15] = system: PPARg homodimer (NR concentration 180 nM)
Procedure, shortened: as §1

[16] = system: PXR:RXRa (NR concentration 270 nM, RXRa partner concentration 90 nM)
Procedure, shortened: as §1

[17] = system: PXR homodimer (NR concentration 270 nM)
Procedure, shortened: as §1

[18] = system: RARa:RXR (NR concentration 270 nM, RXRa partner concentration 90 nM)
Procedure, shortened: as §1

[19] = system: RARa homodimer (NR concentration 270 nM)
Procedure, shortened: as §1

[20] = system: RARb:RXRa (NR concentration 270 nM, RXRa partner concentration 90 nM)
Procedure, shortened: as §1

Row | Sequence | PBM binding z-score [1] | PBM binding z-score [2] | PBM binding z-score [3] | PBM binding z-score [4] | PBM binding z-score [5] | PBM binding z-score [6] | PBM binding z-score [7] | PBM binding z-score [8] | PBM binding z-score [9] | PBM binding z-score [10] | PBM binding z-score [11] | PBM binding z-score [12] | PBM binding z-score [13] | PBM binding z-score [14] | PBM binding z-score [15] | PBM binding z-score [16] | PBM binding z-score [17] | PBM binding z-score [18] | PBM binding z-score [19] | PBM binding z-score [20]
1 | CCTTAAGGGTCACTGACAGGTTATAGCATTTGGA | 7.39 | 5.66 | 0.887 | 5.01 | 0.447 | 6.24 | 6.29 | 6.19 | 2.45 | 4.77 | 3.94 | 4.19 | 0.865 | 0.0136 | 3.85 | 4.69 | 0.0863 | 5.85 | 1.33 | 5.18
2 | TCTATAAGTTGAAGGGCAACCGACGAGTCCGTTT | 0.654 | 0.764 | -0.0358 | 0.57 | 0.00788 | 1.27 | 0.844 | 2.82 | 3.72 | 3.29 | 2.03 | 0.839 | 0.713 | 0.947 | 0.68 | 0.812 | 0.652 | 0.558 | 0.192 | 1.93
3 | TCTTGTGGATCAAGCAGGTTAAGAAAGCCTGAGT | 0.364 | 0.407 | -0.212 | 0.444 | -0.493 | 0.766 | -0.54 | 1.07 | 2.27 | 1.58 | 1.46 | 0.177 | -0.713 | 0.262 | -0.187 | 0.422 | 0.248 | 0.506 | -0.587 | 0.161
4 | ATCTCTATGTAACCAAGTTCAGTGAATGCCGAAC | 0.239 | 0.344 | 0.727 | 0.489 | 0.572 | 0.351 | 0.288 | 0.822 | 0.337 | 0.387 | -0.0629 | 0.707 | 0.85 | 1.12 | 0.121 | 1.66 | 1.51 | 0.419 | 0.407 | 0.755
5 | CGTCCAAGGTCAATGCTAGGTCAATGAAAGCATT | 6.8 | 5.82 | 3.63 | 4.64 | 1.53 | 5.09 | 4.43 | 4.97 | 1.54 | 3.64 | 2.82 | 4.3 | 0.467 | 0.337 | 5.41 | 5.09 | 1.55 | 5.61 | 1.61 | 5.25
6 | GCGACTGGGGCAAAGCAGGTAACCATAAGGTTGG | -0.15 | -0.576 | -0.622 | -0.339 | -0.997 | 0.96 | 1.1 | 1.08 | -0.433 | 0.285 | 4.21 | 3.7 | -0.574 | -0.498 | -0.0633 | -0.292 | -0.741 | 0.385 | -0.971 | 0.691
7 | GCTTGTAGATCAAGGTTAAGAGAGACTAAGCTAA | -0.00904 | 0.508 | -0.353 | 0.119 | -0.894 | 1.36 | 0.796 | 2.03 | 0.342 | 1.44 | 1.35 | 1.01 | 0.118 | -0.183 | 0.193 | 0.187 | -0.0843 | 0.668 | -0.213 | 0.688
8 | CGAACTAGGTCAGAACAGGACAGTGGAGGATGAT | 1.69 | 0.958 | -0.201 | 0.242 | -0.2 | 2.93 | 5.08 | 4.33 | 1.86 | 3.73 | 7.32 | 7.18 | 1.32 | 0.317 | 0.748 | 0.65 | -0.155 | 0.722 | 0.321 | 2.99
9 | CCACGGAGGACAGAAGGTCAGAGCTGTCCGCTTT | 1.39 | 1.72 | -0.0316 | 1.33 | -0.786 | 2.11 | 0.277 | 0.736 | -0.771 | 0.384 | 0.376 | 0.519 | -0.839 | -1.85 | 0.926 | 1.56 | -0.17 | 2.2 | -0.0117 | 3.21
10 | ATCTCTAGTTAACAAGTTCAGTGAAAGAGAGGAC | 0.682 | 1.12 | 0.782 | 0.883 | 1.22 | 0.724 | 0.29 | 0.54 | 0.48 | 0.596 | 0.0329 | 0.697 | 1.35 | 1.03 | 0.961 | 1.81 | 2.1 | 0.902 | 1.15 | 1.49
11 | ACGTACGGGTCAACGAGGTTATAGCACGCGTATA | 7 | 4.84 | 0.327 | 4.27 | 0.00154 | 5.95 | 5.01 | 4.94 | 1.55 | 3.46 | 1.33 | 2.92 | 0.48 | 0.418 | 1.72 | 5.2 | 2.83 | 5.19 | 0.777 | 4.28
12 | TATACAGGGTCAAAGGCCAGTGTACGAATGTCGA | 6.89 | 6.1 | 2.61 | 4.74 | 2.33 | 6.22 | 8.3 | 7.38 | 4.93 | 7.23 | 1.89 | 5.07 | 2.16 | 0.623 | 2.38 | 4.13 | 0.622 | 5.66 | 0.468 | 4.57
13 | ACTAGCCGGCCAAGGGTCACTCAAGATTAGTCCG | 2.41 | 2.53 | 0.141 | 2.59 | -0.832 | 3.81 | 5.6 | 5.62 | 3.35 | 5.18 | -0.188 | 2.25 | -0.122 | -1.13 | 0.922 | 3 | -0.135 | 3.82 | -0.211 | 3.41
14 | AGAATGAGGTTACCAAAGATCACGGAAACGCTTG | 2.28 | 6.94 | 0.129 | 3.82 | -0.202 | 3.5 | 2.79 | 2.7 | 0.915 | 2.03 | 3.7 | 3.26 | 1.1 | 0.644 | 0.807 | 2.1 | -0.253 | 2.3 | 0.0214 | 2.15
15 | TCTTGTAGATCAAGCAGGTTAAGGAAGCCTGAGT | 0.133 | 0.211 | -0.315 | 0.139 | -0.226 | 0.674 | -0.544 | 1.08 | 2.6 | 1.8 | 1.51 | 0.345 | 0.213 | -0.0431 | -0.0432 | 0.142 | 0.105 | 0.407 | -0.315 | 0.0755
16 | CCTGCTAGGTCAATGGTCAGCTACAGCAGCTCGC | 3.03 | 2.08 | -0.0038 | 1.55 | -0.217 | 2.98 | 4.03 | 5.1 | 2.52 | 4.92 | 4.55 | 3.95 | -0.354 | -0.419 | 1.53 | 1.04 | -0.299 | 1.64 | -0.404 | 3.58
17 | TCTAGTTGGTCAAACGTCACACACTCGAAATGCG | 0.778 | 0.664 | 0.422 | 0.693 | 0.281 | 2.06 | 3.61 | 4.92 | 4.37 | 5.13 | 3.29 | 2.32 | 0.65 | 1.11 | 1.05 | 0.699 | 0.241 | 0.948 | 0.646 | 1.2
18 | TCGAGTAGGTTGCCAATGGGGCATTCAGCTTTCT | -0.454 | -0.408 | -0.785 | -0.313 | -0.788 | -0.0635 | -0.86 | 0.227 | 0.337 | 0.314 | 0.771 | 0.26 | -0.582 | -1.2 | -1.09 | -0.544 | -1.13 | -0.717 | -1.42 | -0.201
19 | AGAATCAGGTTATACGTAGATCAGGGAAGAAAGT | 0.826 | 0.893 | 0.313 | 0.875 | 0.265 | 1.63 | 1.11 | 1.38 | 0.762 | 0.859 | 3.66 | 2.1 | 1.47 | 0.861 | 0.756 | 0.61 | 0.471 | 0.799 | 0.86 | 0.961
20 | ATCTCAAGGTAAGACTCAGTTCAGTGAAGAACGC | 0.749 | 0.642 | 0.594 | 0.258 | 0.655 | 0.216 | 0.033 | 0.104 | 0.217 | 0.104 | 0.2 | 0.426 | 0.753 | 0.498 | 0.782 | 1.47 | 1.54 | 0.694 | 1.1 | 0.614
